The record followed here is the supplement of paper PMC11417369.

The full ranking holds about 25,000 sequences; the median of “ln(normalized median fluorescence intensity)” is about 6.7, and the highest 2% start at about 10. This is one part of a sample in which the highest values are shown more often than they occur.

The test system of this experiment is PfHDP1 homeodomain (GST-tagged). Nature of the experiment: gcPBM binding intensity (ln(normalized median fluorescence intensity)); higher = stronger DNA binding. Put shortly:
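Binding intensity is the highest Masliner-normalised natural-log median intensity over replicate spots in either probe orientation. To obtain it, GST-tagged P. falciparum DNA-binding domains made in E. coli were incubated for 1 h on an Agilent 4 × 180k array of primer-extended double-stranded 36-bp intergenic genomic probes plus negative controls. Detection used Alexa488 anti-GST antibody with scanning at 488 nm.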
“TTGTATTCATAACAACGTACATATTTTGTAACTAAA [XGTACX_site4029]”: the “gcPBM binding intensity (ln)” value amounted to 6.26.

Consider “TCCCTTAATTTTGTGTGTACATATAATATATTTTTA [XGTACX_site2789]”, for which the “gcPBM binding intensity (ln)” value was determined as 6.76.

For the sequence CATTATATGATTTATGTGCACATTCATTTATTTTAA, the “gcPBM binding intensity (ln)” value stood at 10.8.

Regarding “GTTTACTAATATTGCACACGAATATGAAAAAGAGAA [CACACA_site2897]”, the “gcPBM binding intensity (ln)” value is 10.6.

For the sequence AAAAAAAAAAAATGTGTGCACATTATTTCAACTTAA, the “gcPBM binding intensity (ln)” value was determined as 10.

For the sequence “AATTTAATATAATGCACACATAAAACAAAAACAAAA [CACACA_site529]”, the “gcPBM binding intensity (ln)” value is 10.5.

For the sequence “AAAATAAGTAATTACTAATATATAAATTAATAATTA [CACACA_negctrl_site1602]”, the “gcPBM binding intensity (ln)” value was determined as 5.84.

Regarding “CCATTTTAAATATGCACACAGATGCACTAACCCATT [CACACA_site1883]”, the “gcPBM binding intensity (ln)” value turned out to be 9.9.

For the sequence “TATATATAATATTATACACACATATCTGCATAATAT [CACACA_site4202]”, the “gcPBM binding intensity (ln)” value is 7.05.

Turning to “TACATAAACATTTATACACACATTATAAATACATAT [CACACA_site4386]”, the “gcPBM binding intensity (ln)” value was 6.74.

In the case of “TAACCTAAAATAACTACACACACATAAAAAAAAAAA [CACACA_site8807]”, the “gcPBM binding intensity (ln)” value stood at 6.58.

“AAAAAAATGAAACACACACACACATATATATATATA [CACACA_site1043]”: the “gcPBM binding intensity (ln)” value amounted to 9.32.

Take “ACACATATGCATATATGTACATAATATATTAAACTT [XGTACX_site5975]”: the “gcPBM binding intensity (ln)” value turned out to be 6.76.

For the sequence “AATATATTTATGCTCATGCACTTTTTTTTTTTTTTT [GTGCAC_site9654]”, the “gcPBM binding intensity (ln)” value worked out at 10.

Take “GTATGTTTGTTATGCACACAAATGCATCTTATTTCC [CACACA_site2690]”: the “gcPBM binding intensity (ln)” value amounted to 10.8.

Take “TTTGAAATAAATAATGCACACTCTACATATATACGT [CACACA_site2244]”: the “gcPBM binding intensity (ln)” value is 10.6.

“TATAATATAATTAAAAGTACTTAAAAAAGAATGAAA [XGTACX_site1157]”: the “gcPBM binding intensity (ln)” value was 6.99.

As to “TGTGCTCAAAATTATGCACACACCTAAAATTAATTT [CACACA_site8950]”, the “gcPBM binding intensity (ln)” value stood at 10.7.

Consider “CATATAAATATTTGTGCACACAATTATTAATAATTA [CACACA_site3884]”, for which the “gcPBM binding intensity (ln)” value is 11.2.

Take “ATATATATATATCAGAGTACATTCTTTAAAATATAT [XGTACX_site5915]”: the “gcPBM binding intensity (ln)” value came to 8.7.

“TATACTTGTAAATGCACACATAAGATGCGACTAATG [CACACA_site2118]”: the “gcPBM binding intensity (ln)” value was 9.37.

On to “AATAAATGGAAAAGGTGTACACAAAAAAAAGGGAAA [XGTACX_site4956]”, for which the “gcPBM binding intensity (ln)” value is 7.54.

Consider “ACATAAATAAATTAATGTACATATATATTTGTATAT [XGTACX_site3160]”, for which the “gcPBM binding intensity (ln)” value was determined as 6.32.

As for “AATATAAATATTAAAACACACATAAAAAGATTATTA [CACACA_site1764]”, the “gcPBM binding intensity (ln)” value turned out to be 6.29.

Take “AAAAATATAAAAATAGCACACATATATACATATATA [CACACA_site7901]”: the “gcPBM binding intensity (ln)” value came out at 6.67.

On to “TCGTGTGAAAATATTACACACATTTACTATAGTATC [CACACA_site7590]”, for which the “gcPBM binding intensity (ln)” value is 6.65.

As to “AAAATGCATTTGATGTGTACGCATTATAAAGAACAA [XGTACX_site4203]”, the “gcPBM binding intensity (ln)” value came out at 7.39.

On to “CCTTTTTTTTTTTTATGTACTAAAATAAAATTAGAA [XGTACX_site5956]”, for which the “gcPBM binding intensity (ln)” value came out at 6.14.

On to “AATCCACTTTTTTATGTTATACAATATAAATTAAAT [XGTACX_negctrl_site446]”, for which the “gcPBM binding intensity (ln)” value came out at 6.71.

ATATATATTATGTGTGTGCACTTTTGTTATTATTAT: the “gcPBM binding intensity (ln)” value was determined as 9.03.

For the sequence AGTATAAGCATTATTGTGCACATAATTATAATTTTT, the “gcPBM binding intensity (ln)” value is 11.

With “TAATTTCTTATGTAGTGTACAAATAATATATGATAT [XGTACX_site597]”, the “gcPBM binding intensity (ln)” value was 6.39.

Take “TATATAAAGATATATACACACAAAAAAAAAAAAAAA [CACACA_site6778]”: the “gcPBM binding intensity (ln)” value stood at 6.32.

For the sequence “TATATAATATATTAATGTACTTAAAATATATTCTAT [XGTACX_site1235]”, the “gcPBM binding intensity (ln)” value turned out to be 6.16.

“ACATTCTGATGGTGATTATTAATTATTACAAAAATT [CACACA_negctrl_site283]”: the “gcPBM binding intensity (ln)” value was 6.01.

Take “TATATATATATGTGCACACATAAAGATATTATTTTT [CACACA_site3733]”: the “gcPBM binding intensity (ln)” value was 10.1.

As to “CTCATAGTTGGGTGCACACAAAAAATTAAAAAAATA [CACACA_site3032]”, the “gcPBM binding intensity (ln)” value worked out at 10.3.

For “AATATTTTAATGCACACACACAAAAAAAAAAAAAAA [CACACA_site7374]”, the “gcPBM binding intensity (ln)” value was 10.7.

With “AAATAATTATTTATCACACATATGTATTTATATATA [CACACA_site4589]”, the “gcPBM binding intensity (ln)” value came to 6.66.

As to GTATTCATTCCTTGAGTGCAATTGCAATAAATAAAA, the “gcPBM binding intensity (ln)” value was found to be 10.7.

Turning to TTTTTAATTTTGTGGGTGCTTTCGTGTTATTATATA, the “gcPBM binding intensity (ln)” value is 7.23.

Regarding “CCTCATCCACTATGCACACAAAAAAGAAATACACTA [CACACA_site3422]”, the “gcPBM binding intensity (ln)” value came out at 9.52.

Take “AAATAATAAATTATAACACACATATATATATATATA [CACACA_site4045]”: the “gcPBM binding intensity (ln)” value was found to be 9.33.

For the sequence AAACAATATTCTCAAGTGCAAAAAGAAAAAAGAAAT, the “gcPBM binding intensity (ln)” value was determined as 9.37.

In the case of “TATTTTTGTATATATTTATTCTTATTTTACAGGAAA [TGCATGCA_negctrl_site472]”, the “gcPBM binding intensity (ln)” value was found to be 6.22.

“ACTATATTTCATAACAGTACATATTCCTGAAACATC [XGTACX_site4924]”: the “gcPBM binding intensity (ln)” value came to 6.43.

Take TTTTTATTTTCATATGTGCACTTATATATATATATA: the “gcPBM binding intensity (ln)” value is 10.2.

As for TTGTTCTTTTGAAAGGTGCAAAAGAAAAATAATTAA, the “gcPBM binding intensity (ln)” value is 9.53.

Regarding “AAGTTTAAAGGAATTACACAAACAAGCAAATATATA [CACACA_negctrl_site857]”, the “gcPBM binding intensity (ln)” value is 6.92.

Regarding “AATATATATTTATAAACACACACCAAAATTTGTGCT [CACACA_site3091]”, the “gcPBM binding intensity (ln)” value worked out at 6.82.

Take “TATTTTATATAAAGGTGTACTTATACAAAAATATAT [XGTACX_site7435]”: the “gcPBM binding intensity (ln)” value was found to be 6.52.

With “TGCATATTACTTTTTCACATAAAAATGATCCGATTA [GTGCAC_negctrl_site526]”, the “gcPBM binding intensity (ln)” value is 6.49.

Take CCACGAGAATATATAGTGCATAATAATTTTTTTTTG: the “gcPBM binding intensity (ln)” value turned out to be 8.82.

Consider “ACAATGAGGATATATACACACATACATTAAAAAAAT [CACACA_site6955]”, for which the “gcPBM binding intensity (ln)” value amounted to 6.71.

For “ATATTTATAAATTGCACACAAATAATAACATTATAT [CACACA_site5322]”, the “gcPBM binding intensity (ln)” value came to 10.6.

Regarding “AATATTTATGGGTGCACACAAACATACAGATATATA [CACACA_site5810]”, the “gcPBM binding intensity (ln)” value came out at 10.3.

Turning to “ATAACATTCTATGTTGCACACAAAGAGAAAAATTTA [CACACA_site9322]”, the “gcPBM binding intensity (ln)” value stood at 9.12.

“ATATTAAGTTTTATTACACACTCTCAATTTTTATTT [CACACA_site4206]”: the “gcPBM binding intensity (ln)” value turned out to be 6.63.

As for “ACACAAAAAATAAAAATATATATATATTATATATAT [CACACA_negctrl_site1489]”, the “gcPBM binding intensity (ln)” value was determined as 7.32.
